Experiments:
[1] = molecular target: T1, Inhibitor of nuclear factor kappa-B kinase subunit epsilon (Homo sapiens) (UniProt Q14164); details: at 1 µM;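 also: reported values are averaged percent inhibition figures against human IKKε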
T1 sequence (whole entry): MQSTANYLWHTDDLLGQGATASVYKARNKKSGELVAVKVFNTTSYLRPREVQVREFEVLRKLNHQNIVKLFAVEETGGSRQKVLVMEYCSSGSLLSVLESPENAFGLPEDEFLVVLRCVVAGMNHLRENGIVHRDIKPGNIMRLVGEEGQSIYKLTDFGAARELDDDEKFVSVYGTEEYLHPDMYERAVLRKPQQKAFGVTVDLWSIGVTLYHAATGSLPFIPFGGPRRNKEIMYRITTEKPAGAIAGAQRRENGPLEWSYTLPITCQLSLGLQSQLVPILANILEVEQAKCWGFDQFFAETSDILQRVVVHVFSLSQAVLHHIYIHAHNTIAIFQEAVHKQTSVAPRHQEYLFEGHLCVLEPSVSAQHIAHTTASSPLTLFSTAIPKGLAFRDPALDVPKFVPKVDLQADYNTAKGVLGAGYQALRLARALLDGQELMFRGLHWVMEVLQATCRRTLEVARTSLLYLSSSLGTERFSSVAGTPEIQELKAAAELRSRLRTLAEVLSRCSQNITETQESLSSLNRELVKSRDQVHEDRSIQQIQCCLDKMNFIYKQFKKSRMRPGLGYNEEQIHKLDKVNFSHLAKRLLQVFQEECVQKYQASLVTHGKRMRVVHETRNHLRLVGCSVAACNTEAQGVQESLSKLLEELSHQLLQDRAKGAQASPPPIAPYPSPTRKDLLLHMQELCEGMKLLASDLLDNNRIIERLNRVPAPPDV

[2] = molecular target: T2, Serine/threonine-protein kinase Nek1 (Homo sapiens) (UniProt Q96PY6); details: at 0.1 µM
T2 sequence (whole entry): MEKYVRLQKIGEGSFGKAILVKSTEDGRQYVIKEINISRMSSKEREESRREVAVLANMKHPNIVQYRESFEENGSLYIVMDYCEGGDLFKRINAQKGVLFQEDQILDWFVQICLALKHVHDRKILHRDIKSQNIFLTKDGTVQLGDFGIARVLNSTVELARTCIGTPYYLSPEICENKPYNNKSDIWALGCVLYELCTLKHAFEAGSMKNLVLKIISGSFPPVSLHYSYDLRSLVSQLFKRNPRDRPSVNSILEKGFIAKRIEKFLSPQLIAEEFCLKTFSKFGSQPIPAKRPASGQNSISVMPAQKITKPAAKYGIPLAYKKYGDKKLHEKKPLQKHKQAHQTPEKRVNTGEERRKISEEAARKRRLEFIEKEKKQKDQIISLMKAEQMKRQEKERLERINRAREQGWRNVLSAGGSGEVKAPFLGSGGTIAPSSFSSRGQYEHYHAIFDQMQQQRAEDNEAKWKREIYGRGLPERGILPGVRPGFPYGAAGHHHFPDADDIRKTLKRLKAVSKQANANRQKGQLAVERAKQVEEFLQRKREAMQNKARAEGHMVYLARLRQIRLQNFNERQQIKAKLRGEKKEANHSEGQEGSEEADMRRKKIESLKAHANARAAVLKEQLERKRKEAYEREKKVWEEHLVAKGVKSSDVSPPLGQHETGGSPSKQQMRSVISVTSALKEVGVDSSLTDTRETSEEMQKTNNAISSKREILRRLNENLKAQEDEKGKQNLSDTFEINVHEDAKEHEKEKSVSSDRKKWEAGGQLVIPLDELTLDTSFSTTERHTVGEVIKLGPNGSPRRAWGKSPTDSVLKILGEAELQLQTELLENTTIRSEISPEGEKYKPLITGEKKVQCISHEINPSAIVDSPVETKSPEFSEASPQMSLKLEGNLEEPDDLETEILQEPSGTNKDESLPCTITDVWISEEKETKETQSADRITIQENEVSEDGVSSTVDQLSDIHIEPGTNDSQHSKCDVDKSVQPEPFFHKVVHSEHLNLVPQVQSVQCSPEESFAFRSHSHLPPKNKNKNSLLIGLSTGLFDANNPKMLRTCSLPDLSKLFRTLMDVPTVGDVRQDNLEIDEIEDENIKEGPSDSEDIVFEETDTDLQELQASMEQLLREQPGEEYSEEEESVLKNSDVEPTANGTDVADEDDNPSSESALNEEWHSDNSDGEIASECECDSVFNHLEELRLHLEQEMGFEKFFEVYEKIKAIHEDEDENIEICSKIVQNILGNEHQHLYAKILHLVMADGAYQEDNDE

[3] = molecular target: T2, Serine/threonine-protein kinase Nek1 (Homo sapiens); details: at 1 µM
[4] = molecular target: T3, Serine/threonine-protein kinase Nek2 (Homo sapiens) (UniProt P51955); details: at 0.1 µM
T3 sequence (whole entry): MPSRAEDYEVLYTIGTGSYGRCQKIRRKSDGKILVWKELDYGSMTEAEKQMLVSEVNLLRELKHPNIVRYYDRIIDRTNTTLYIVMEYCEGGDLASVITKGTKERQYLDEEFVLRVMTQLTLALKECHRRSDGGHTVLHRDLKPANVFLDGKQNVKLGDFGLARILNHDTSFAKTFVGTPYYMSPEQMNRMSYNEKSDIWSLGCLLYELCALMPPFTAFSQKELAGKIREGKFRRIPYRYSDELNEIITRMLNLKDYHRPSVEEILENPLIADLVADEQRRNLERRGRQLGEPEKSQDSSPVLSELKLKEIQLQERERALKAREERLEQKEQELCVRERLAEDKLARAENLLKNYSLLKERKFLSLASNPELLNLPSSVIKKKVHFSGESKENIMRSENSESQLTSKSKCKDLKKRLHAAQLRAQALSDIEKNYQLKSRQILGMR

[5] = molecular target: T3, Serine/threonine-protein kinase Nek2 (Homo sapiens); details: at 1 µM
[6] = molecular target: Serine/threonine-protein kinase Nek6 (Homo sapiens) (UniProt Q9HC98); details: at 0.1 µM
[7] = molecular target: Serine/threonine-protein kinase Nek6 (Homo sapiens) (UniProt Q9HC98); details: at 1 µM
[8] = molecular target: Serine/threonine-protein kinase Nek7 (Homo sapiens) (UniProt Q8TDX7); details: at 0.1 µM
[9] = molecular target: Serine/threonine-protein kinase Nek7 (Homo sapiens) (UniProt Q8TDX7); details: at 1 µM
[10] = molecular target: T4, Serine/threonine-protein kinase Nek9 (Homo sapiens) (UniProt Q8TD19); details: at 0.1 µM;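 also: reported value is the mean percent inhibition of NEK9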
T4 sequence (whole entry): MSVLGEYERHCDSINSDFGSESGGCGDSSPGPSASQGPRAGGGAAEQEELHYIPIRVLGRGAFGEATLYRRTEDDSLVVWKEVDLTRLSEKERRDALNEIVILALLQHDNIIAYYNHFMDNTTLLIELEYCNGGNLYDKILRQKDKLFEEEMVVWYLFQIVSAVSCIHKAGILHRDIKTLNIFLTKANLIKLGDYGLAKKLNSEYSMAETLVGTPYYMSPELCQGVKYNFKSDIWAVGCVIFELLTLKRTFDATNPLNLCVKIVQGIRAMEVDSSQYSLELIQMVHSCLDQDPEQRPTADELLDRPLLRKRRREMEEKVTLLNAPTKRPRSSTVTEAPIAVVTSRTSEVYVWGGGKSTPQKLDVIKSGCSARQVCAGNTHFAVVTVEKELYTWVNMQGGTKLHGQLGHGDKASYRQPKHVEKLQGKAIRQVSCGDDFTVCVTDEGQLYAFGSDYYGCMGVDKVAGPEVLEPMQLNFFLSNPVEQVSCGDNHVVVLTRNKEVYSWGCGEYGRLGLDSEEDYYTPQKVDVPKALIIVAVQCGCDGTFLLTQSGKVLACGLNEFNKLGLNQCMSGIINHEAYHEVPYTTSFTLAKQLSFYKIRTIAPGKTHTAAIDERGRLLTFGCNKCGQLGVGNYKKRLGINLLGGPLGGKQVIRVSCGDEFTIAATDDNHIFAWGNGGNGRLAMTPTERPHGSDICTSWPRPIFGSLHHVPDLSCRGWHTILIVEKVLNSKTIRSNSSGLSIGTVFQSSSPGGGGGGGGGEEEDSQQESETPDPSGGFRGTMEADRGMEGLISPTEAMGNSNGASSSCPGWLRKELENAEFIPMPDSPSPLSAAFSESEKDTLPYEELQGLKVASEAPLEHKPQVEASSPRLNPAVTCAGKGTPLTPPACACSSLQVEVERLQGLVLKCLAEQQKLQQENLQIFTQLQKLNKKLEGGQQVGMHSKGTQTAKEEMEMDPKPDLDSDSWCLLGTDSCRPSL

Serine/threonine-protein kinase Nek7 (Homo sapiens), sequence (Q8TDX7 whole entry, looked up): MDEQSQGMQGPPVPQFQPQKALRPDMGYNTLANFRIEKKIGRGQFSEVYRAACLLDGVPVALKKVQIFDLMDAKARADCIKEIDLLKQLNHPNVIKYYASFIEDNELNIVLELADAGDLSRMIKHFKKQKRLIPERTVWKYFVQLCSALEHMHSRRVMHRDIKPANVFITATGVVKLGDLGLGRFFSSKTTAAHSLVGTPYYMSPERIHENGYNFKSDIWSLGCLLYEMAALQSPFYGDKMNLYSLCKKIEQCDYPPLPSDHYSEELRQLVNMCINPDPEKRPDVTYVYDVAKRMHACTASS
Serine/threonine-protein kinase Nek6 (Homo sapiens), sequence (Q9HC98 whole entry): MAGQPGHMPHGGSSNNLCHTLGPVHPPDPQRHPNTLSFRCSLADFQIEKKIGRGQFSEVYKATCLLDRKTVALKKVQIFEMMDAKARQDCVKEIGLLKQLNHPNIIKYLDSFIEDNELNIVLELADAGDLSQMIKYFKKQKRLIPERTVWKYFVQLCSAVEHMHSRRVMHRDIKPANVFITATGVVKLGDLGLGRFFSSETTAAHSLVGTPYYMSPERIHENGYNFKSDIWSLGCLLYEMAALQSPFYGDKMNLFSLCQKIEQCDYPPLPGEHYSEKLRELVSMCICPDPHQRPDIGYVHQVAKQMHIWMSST

## Fc1cccc(COc2ccc(Nc3ncnc4cc(-c5ccc[nH]5)sc34)cc2Cl)c1
[1]
  inhibition: 3.19%
[2]
  inhibition: 1.42%
[3]
  inhibition: 4.17%
[4]
  inhibition: 3.51%
[5]
  inhibition: 5.24%
[6]
  inhibition: 1.65%
[7]
  inhibition: 3.84%
[8]
  inhibition: 5.51%
[9]
  inhibition: 2.22%
[10]
  inhibition: 1.71%
